Measurements published in PubChem BioAssay.
For part of these data: Potency and affinity values are given separately. The source made the active and inactive calls.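 Rule for the calls, unless noted: active = primary screen inhibitor hit that blocks the TRPC4 channel at some tested dose, yielding a dose curve; inactive = the rest.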

Key:
[1] = test system: TRPC4 beta (transient receptor potential cation channel C4), mouse; experiment: TRPC4 cation channel opening, retest – cell-based, Fluo4 calcium, HEK293 TRPC4beta/mu-opioid, duplicates, 10 µM, confirmation (AID 2426;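 active = fluorescence ratio normalized to control raised more than 50% in primary screen plus both repeat runs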); details: Fluo4 calcium fluorescence, at 10 µM; hits give high values
[2] = test system: transient receptor potential cation channel C4 beta (TRPC4), mouse; experiment: TRPC4 cation channel opening, second retest – cell-based, second round, Fluo4, HEK293 TRPC4beta/mu-opioid, 1 µM, confirmation (AID 2461;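 active = primary screen active and over 50% activation in each of two duplicate runs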); details: Fluo4 calcium fluorescence, at 1 µM; hits give high values
[3] = test system: TRPC4 (transient receptor potential cation channel C4 beta), mouse; experiment: potentiation of DAMGO EC20 TRPC4 response – cell-based, second round, Fluo-4, HEK293 TRPC4beta/mu-opioid, 1 µM, confirmation (AID 2554;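 active = primary screen hit whose fluorescence ratio, in both repeats, exceeds the weak agonist control mean by 3 SD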); details: DAMGO EC20, Fluo-4 calcium flux, at 1 µM; hits give high values
[4] = test system: TRPC4 beta (transient receptor potential cation channel C4), mouse; experiment: potentiation of DAMGO EC20 TRPC4 response – cell-based, Fluo-4, HEK293 TRPC4beta/mu-opioid, confirmation (AID 2555;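 active = primary screen hit whose calcium fluorescence ratio, in both repeats, exceeds the weak agonist control mean by 3 SD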); details: DAMGO EC20, Fluo-4 calcium flux, at 10 µM; hits give high values
[5] = target: Short transient receptor potential channel 4 (Mus musculus) (UniProt Q9QUQ5); experiment: blockers of DAMGO-evoked TRPC4 calcium flux – cell-based, Fluo4, HEK293 TRPC4beta/mu-opioid, confirmation (AID 2636;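 active = calcium signal cut by more than 3 SD below the full-agonist control yet still positive, in both repeats and the earlier primary screen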); details: at 10 µM; hits give high values
Chain of Short transient receptor potential channel 4 (Mus musculus) (Q9QUQ5 whole entry, looked up): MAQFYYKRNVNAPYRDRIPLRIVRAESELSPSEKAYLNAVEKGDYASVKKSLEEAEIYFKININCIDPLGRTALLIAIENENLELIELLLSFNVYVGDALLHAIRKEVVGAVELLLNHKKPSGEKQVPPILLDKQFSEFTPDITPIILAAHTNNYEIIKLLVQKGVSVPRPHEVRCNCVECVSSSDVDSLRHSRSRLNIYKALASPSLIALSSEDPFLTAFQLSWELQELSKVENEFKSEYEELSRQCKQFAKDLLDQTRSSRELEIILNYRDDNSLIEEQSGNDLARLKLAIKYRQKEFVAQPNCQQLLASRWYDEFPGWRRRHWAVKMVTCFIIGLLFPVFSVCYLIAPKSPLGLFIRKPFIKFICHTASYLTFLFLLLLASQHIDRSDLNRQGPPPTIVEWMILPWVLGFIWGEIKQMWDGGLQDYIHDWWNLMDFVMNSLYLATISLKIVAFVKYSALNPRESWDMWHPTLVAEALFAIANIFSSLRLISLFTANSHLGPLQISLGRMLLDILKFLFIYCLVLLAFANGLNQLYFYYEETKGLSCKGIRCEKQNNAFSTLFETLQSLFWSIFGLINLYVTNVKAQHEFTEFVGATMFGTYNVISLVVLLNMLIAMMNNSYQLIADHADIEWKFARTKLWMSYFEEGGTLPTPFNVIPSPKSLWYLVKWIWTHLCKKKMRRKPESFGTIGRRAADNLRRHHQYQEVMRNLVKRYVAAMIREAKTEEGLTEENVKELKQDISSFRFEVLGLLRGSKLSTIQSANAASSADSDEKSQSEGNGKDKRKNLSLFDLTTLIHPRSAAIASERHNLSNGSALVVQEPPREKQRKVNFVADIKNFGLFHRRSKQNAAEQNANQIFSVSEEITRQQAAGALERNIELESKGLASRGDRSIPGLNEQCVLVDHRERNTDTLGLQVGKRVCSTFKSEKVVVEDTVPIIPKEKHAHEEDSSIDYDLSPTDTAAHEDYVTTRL

[6] = target: Short transient receptor potential channel 4 (Mus musculus) (UniProt Q9QUQ5); experiment: blockers of DAMGO-evoked TRPC4 calcium flux – cell-based, second round, Fluo4, HEK293 TRPC4beta/mu-opioid, 1 µM, confirmation (AID 2637;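 active = calcium signal ratio cut to more than 3 SD under the fully stimulated control mean yet still positive, in both repeats and the primary screen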); details: at 1 µM; hits give high values
[7] = target: Short transient receptor potential channel 4 (Mus musculus) (UniProt Q9QUQ5); experiment: calcium entry via TRPC4 opening agents – cell-based, HEK293 TRPC4/mu-opioid, Fluo-4 calcium, dose response (AID 434937;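 active = primary screen activator hit with a dose response curve and TRPC4 channel activation at any tested dose; inactive = no activation, no dose response, or not a primary hit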)
[8] = target: Short transient receptor potential channel 4 (Mus musculus) (UniProt Q9QUQ5); experiment: potentiation of DAMGO-evoked TRPC4 calcium signal – cell-based, HEK293 TRPC4/mu-opioid, Fluo-4 calcium, EC20 DAMGO, dose response (AID 434941;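 active = earlier screen potentiator hit that boosts the TRPC4 ion channel at some dose, with a dose response; inactive = no potentiation, no dose response, or not a prior hit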;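 note: calcium entry triggered by an EC20 dose of DAMGO at the co-expressed mu-opioid receptor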)
[9] = target: Short transient receptor potential channel 4 (Mus musculus) (UniProt Q9QUQ5); experiment: block of DAMGO-driven TRPC4 calcium entry – cell-based, HEK293 TRPC4/mu-opioid, Fluo-4 calcium, dose response (AID 434942)
[10] = target: Short transient receptor potential channel 6 (Mus musculus) (UniProt Q61143); experiment: TRPC6 blockade by TRPC4 inhibitor hits – cell-based, HEK293, membrane potential dye, duplicate, selectivity assay for TRPC4 inhibitor project, confirmation (AID 434948;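 active = active in primary screen and both duplicates, each dropping signal beyond three positive-control SD with fluorescence still positive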); details: HEK293 TRPC6, membrane potential dye fluorescence, at 10 µM, stimulated with maximal-effect acetylcholine; hits give high values
Chain of Short transient receptor potential channel 6 (Mus musculus) (Q61143 whole entry, looked up): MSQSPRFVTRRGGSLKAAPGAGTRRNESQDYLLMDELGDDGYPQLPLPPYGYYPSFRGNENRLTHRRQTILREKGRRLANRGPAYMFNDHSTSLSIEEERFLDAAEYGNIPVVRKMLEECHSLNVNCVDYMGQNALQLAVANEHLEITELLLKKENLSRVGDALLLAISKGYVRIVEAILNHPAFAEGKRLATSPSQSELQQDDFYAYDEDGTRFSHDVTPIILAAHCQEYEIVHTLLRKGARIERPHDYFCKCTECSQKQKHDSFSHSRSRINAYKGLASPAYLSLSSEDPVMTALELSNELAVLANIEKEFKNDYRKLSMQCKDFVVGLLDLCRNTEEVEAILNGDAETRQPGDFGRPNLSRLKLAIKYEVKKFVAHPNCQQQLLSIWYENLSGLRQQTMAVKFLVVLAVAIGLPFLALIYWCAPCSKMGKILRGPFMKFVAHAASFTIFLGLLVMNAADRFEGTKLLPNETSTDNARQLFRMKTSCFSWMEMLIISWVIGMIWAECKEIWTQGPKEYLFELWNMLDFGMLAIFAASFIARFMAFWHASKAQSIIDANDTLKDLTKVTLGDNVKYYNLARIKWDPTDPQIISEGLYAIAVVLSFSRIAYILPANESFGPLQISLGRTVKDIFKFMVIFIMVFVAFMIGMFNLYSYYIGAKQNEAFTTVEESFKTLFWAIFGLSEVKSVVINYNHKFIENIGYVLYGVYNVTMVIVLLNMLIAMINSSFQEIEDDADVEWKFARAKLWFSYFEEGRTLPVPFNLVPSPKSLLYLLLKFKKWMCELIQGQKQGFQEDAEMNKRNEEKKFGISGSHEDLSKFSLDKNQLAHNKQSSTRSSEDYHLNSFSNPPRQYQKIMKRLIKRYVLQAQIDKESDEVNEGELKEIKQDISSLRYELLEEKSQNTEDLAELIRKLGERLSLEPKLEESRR

[11] = target: Short transient receptor potential channel 6 (Mus musculus) (UniProt Q61143); experiment: TRPC6 opening by TRPC4 activator hits – cell-based, HEK293, membrane potential dye, duplicate, selectivity assay for TRPC4 activator project, confirmation (AID 434950;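 active = membrane potential signal rise above negative control mean plus 3 SD in both duplicates, also active in the earlier TRPC4 screen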;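 for activation: 0% = buffer only wells and 100% = acetylcholine maximal-effect wells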); details: HEK293 TRPC6, membrane potential fluorescence, at 10 µM; activation: hits give high values; outcome: activation
[12] = target: Short transient receptor potential channel 6 (Mus musculus) (UniProt Q61143); experiment: positive modulators of mouse TRPC6 channel – HEK293 cells, membrane potential dye, duplicate, selectivity assay for TRPC4 potentiator project, confirmation (AID 434952;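 active = compound raising the membrane signal above positive-control mean plus 3 SD in both repeats, and a primary screen hit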); details: HEK293 TRPC6, membrane potential dye fluorescence, at 10 µM, maximal acetylcholine added after compound; hits give high values
[13] = target: Short transient receptor potential channel 4 (Mus musculus) (UniProt Q9QUQ5); experiment: calcium flux activators in TRPC4/5HT1a cells, counter-screen for TRPC4 activator project, cell-based, second counter screen, HEK293 TRPC4/5HT1a, Fluo-4 (AID 434977;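 active = calcium signal rise above buffer-control mean plus 5 SD in both duplicates, and also a hit in the primary screen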); details: Fluo-4 calcium flux, at 10 µM; hits give high values
[14] = serotonin-gated TRPC4 signal block – cell-based, second counter screen, HEK293 TRPC4/5HT1a, Fluo-4, counter-screen for TRPC4 inhibitor project, confirmation (AID 434978;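 active = primary screen active whose calcium signal fell more than 3 SD beyond the full-serotonin control mean in both duplicate plates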;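 note: serotonin given first at submaximal then at maximal dose after compound preincubation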); details: Fluo-4 calcium flux, at 10 µM, serotonin added to trigger calcium flux; hits give high values
[15] = test system: TRPC4 (mouse), co-expressed with 5HT1a in HEK293; experiment: enhancement of serotonin-evoked TRPC4 response – cell-based, second counter screen, HEK293 TRPC4/5HT1a, Fluo-4, counter-screen for TRPC4 potentiator project, confirmation (AID 434979;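 active = signal rise over 3 SD above mean of control wells given weak agonist, in both repeats and first screen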); details: Fluo-4 calcium flux, at 10 µM, serotonin added at its EC20 dose; hits give high values
[16] = nonspecific calcium rise without TRPC4 – cell-based, HEK293 mu-opioid receptor line, counter-screen for TRPC4 activator project, confirmation (AID 449723;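 active = hit in primary screen, with calcium signal over 5 SD above buffer well mean in both duplicates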;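 note: counter screen cells carry the mu-opioid receptor alone and lack TRPC4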); details: HEK293 mu-opioid cells, Fluo-4 calcium fluorescence, at 10 µM; hits give high values
[17] = nonspecific potentiation of DAMGO calcium response – cell-based, HEK293 mu-opioid receptor line, counter-screen for TRPC4 allosteric potentiator project, confirmation (AID 449724;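 active = calcium signal rise more than 3 SD above the low-dose agonist control mean, in both duplicate plates and the primary screen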); details: HEK293 mu-opioid receptor cells, Fluo-4 calcium flux, at 10 µM, compound added before EC20 DAMGO stimulus; hits give high values

COc1ccc(CCn2c(N)c(C#N)c3nc4ccccc4nc32)cc1OC
inactive: outcome [1] | outcome [2] | outcome [3] | outcome [4] | outcome [5] | outcome [6] | outcome [7] | outcome [8] | outcome [9] | outcome [10] | outcome [11] | outcome [12] | outcome [13] | outcome [14] | outcome [15] | outcome [16] | outcome [17]

Cc1cc(C(C)(C)C)cc(S(=O)(=O)Nc2cccc(C(=O)O)c2)c1C
active: potentiation [4] 9% | potentiation [15] 19%
inactive: outcome [1] | outcome [2] | outcome [3] | outcome [5] | outcome [6] | outcome [7] | outcome [8] | outcome [9] | outcome [10] | outcome [11] | outcome [12] | outcome [13] | outcome [14] | outcome [16] | outcome [17]

COc1ccc(C(=O)CCC(=O)Nc2cccc(Cl)c2)cc1
inactive: outcome [1] | outcome [2] | outcome [3] | outcome [5] | outcome [6] | outcome [7] | outcome [8] | outcome [9] | outcome [10] | outcome [11] | outcome [12] | outcome [13] | outcome [14] | outcome [16] | outcome [17]
active: potentiation [4] 10% | potentiation [15] 22.1%

O=C(C1=C[C@H](c2ccc(C(F)(F)F)cc2)C[C@H](OCCCCO)O1)N1CCN(Cc2ccccc2)CC1
inactive: outcome [1] | outcome [2] | outcome [3] | outcome [4] | outcome [5] | outcome [6] | outcome [7] | outcome [8] | outcome [9] | outcome [10] | outcome [12] | outcome [13] | outcome [14] | outcome [15] | outcome [16] | outcome [17]
active: activation [11] 35%

Cc1ccc2[nH]c(C)c(CCN(Cc3cccnc3)C(=S)NC(C)(C)C)c2c1
inactive: outcome [1] | outcome [2] | outcome [3] | outcome [4] | outcome [5] | outcome [6] | outcome [7] | outcome [8] | outcome [9] | outcome [10] | outcome [11] | outcome [12] | outcome [13] | outcome [14] | outcome [15] | outcome [16] | outcome [17]

COC(=O)[C@H](Cc1ccccc1)NC(=O)c1ccc2ccccc2n1
inactive: outcome [1] | outcome [2] | outcome [3] | outcome [5] | outcome [6] | outcome [7] | outcome [8] | outcome [9] | outcome [10] | outcome [11] | outcome [12] | outcome [13] | outcome [14] | outcome [16] | outcome [17]
active: potentiation [4] 81% | potentiation [15] 59.7%

COc1ccc(N(C(=O)c2snc(C(N)=O)c2N)C(C(=O)NC2CCCCC2)c2ccc(C)o2)c(OC)c1 (stereo not given)
inactive: outcome [1] | outcome [2] | outcome [3] | outcome [4] | outcome [5] | outcome [6] | outcome [7] | outcome [8] | outcome [9] | outcome [10] | outcome [11] | outcome [12] | outcome [13] | outcome [14] | outcome [15] | outcome [16] | outcome [17]

COc1cccc(OCc2cc(C(=O)N3CCN(C)C(c4ccccc4)C3)no2)c1 (stereo not given)
inactive: outcome [1] | outcome [2] | outcome [3] | outcome [4] | outcome [5] | outcome [6] | outcome [7] | outcome [8] | outcome [9] | outcome [10] | outcome [11] | outcome [12] | outcome [13] | outcome [14] | outcome [16] | outcome [17]
active: potentiation [15] 16.7%

NCCc1nnc(SCc2ccccc2)o1
inactive: outcome [1] | outcome [2] | outcome [3] | outcome [4] | outcome [5] | outcome [6] | outcome [7] | outcome [8] | outcome [9] | outcome [10] | outcome [11] | outcome [12] | outcome [13] | outcome [14] | outcome [15] | outcome [16] | outcome [17]

O=S(=O)(c1ccccc1Cl)N1CCC(Cc2ccccc2)CC1
active: potentiation [4] 16% | potentiation [15] 6.72%
inactive: outcome [1] | outcome [2] | outcome [3] | outcome [5] | outcome [6] | outcome [7] | outcome [8] | outcome [9] | outcome [10] | outcome [11] | outcome [12] | outcome [13] | outcome [14] | outcome [16] | outcome [17]

O=C1CC(NS(=O)(=O)c2cccs2)CN1c1ccccc1 (stereo not given)
active: potentiation [4] 14% | potentiation [15] 29.8%
inactive: outcome [1] | outcome [2] | outcome [3] | outcome [5] | outcome [6] | outcome [7] | outcome [8] | outcome [9] | outcome [10] | outcome [11] | outcome [12] | outcome [13] | outcome [14] | outcome [16] | outcome [17]

Cn1c2ccccc2c(=O)c2c(=O)n(-c3ccccc3)c(-c3ccc(C(C)(C)C)cc3)nc21
inactive: outcome [1] | outcome [2] | outcome [3] | outcome [4] | outcome [5] | outcome [6] | outcome [7] | outcome [8] | outcome [9] | outcome [10] | outcome [11] | outcome [12] | outcome [13] | outcome [14] | outcome [15] | outcome [16] | outcome [17]

O=c1c2ccccc2oc2nc(C3CCCCC3)n(Cc3ccco3)c(=O)c12
inactive: outcome [1] | outcome [2] | outcome [5] | outcome [6] | outcome [7] | outcome [8] | outcome [9] | outcome [10] | outcome [11] | outcome [12] | outcome [13] | outcome [14] | outcome [16] | outcome [17]
active: potentiation [3] 10% | potentiation [4] 11% | potentiation [15] 30.7%

CCOC(=O)COc1cc(-n2c(=S)[nH]c3ccccc3c2=O)c(Cl)cc1Cl
active: potentiation [3] 8% | potentiation [4] 21%
inactive: outcome [1] | outcome [2] | outcome [5] | outcome [6] | outcome [7] | outcome [8] | outcome [9] | outcome [10] | outcome [11] | outcome [12] | outcome [13] | outcome [14] | outcome [15] | outcome [16] | outcome [17]

CCN(CCO)Cc1csc2ccc(Br)cc12
inactive: outcome [1] | outcome [2] | outcome [4] | outcome [5] | outcome [6] | outcome [7] | outcome [8] | outcome [9] | outcome [10] | outcome [11] | outcome [12] | outcome [13] | outcome [14] | outcome [15] | outcome [16] | outcome [17]
active: potentiation [3] 12%
